Shown are actives, neighbours in structure and some others; about 21% of the full set was active somewhere.
FBPA Giardia inh: blocks Giardia fructose-bisphosphate aldolase activity; AID 2451; Potency, µM (top dose mostly 59.6 µM), for the others: top-dose activity, negative = inhibition, hits mostly inhibitors; purified Giardia FBPA; 290,000 compounds, 0.71% hits; further: potency means the concentration at half of the fitted maximal effect; on the % scale 0 is the no-effect control and ±100 the full control effect; nearly all actives have a fitted effect of over 55% in size
Target sequence (A8B2U2 whole entry, looked up): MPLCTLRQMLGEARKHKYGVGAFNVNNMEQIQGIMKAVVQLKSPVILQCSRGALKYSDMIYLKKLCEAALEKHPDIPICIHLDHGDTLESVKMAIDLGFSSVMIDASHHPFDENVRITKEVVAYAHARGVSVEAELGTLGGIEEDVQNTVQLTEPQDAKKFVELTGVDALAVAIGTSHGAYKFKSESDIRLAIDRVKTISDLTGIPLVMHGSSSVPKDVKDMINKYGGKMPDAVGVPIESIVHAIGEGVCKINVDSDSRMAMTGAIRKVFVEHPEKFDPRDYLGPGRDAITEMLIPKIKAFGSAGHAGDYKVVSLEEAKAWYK
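Giardia FBPA (40 nM reagent) was preincubated 10 min at RT with compound (up to 57.5 uM final), then substrate plus GAPDH/TPI/NAD/arsenate coupling system with diaphorase/resazurin was added; resorufin fluorescence (525/598 nm) was read after 20 min.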
NS1 function inh: inhibitors of influenza NS1 protein function | Potency, µM (doses to about 46.1 µM), without a hit: at the top dose activity, positive = more growth | 270,000 compounds, 0.4% hits | AID 2326; calls by dose curve; further: potency means the concentration at half of the fitted maximal effect; actives are rising curves; nearly all actives have a fitted effect of over 50% in size
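In this qHTS, NS1 from influenza A is expressed in budding yeast, where it slows growth. Cells are switched from glucose to 2% galactose medium (pH 6.0, -URA), treated with compound, and growth recovery is read at OD600.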
Pf growth 48h: P. falciparum growth inhibition at 48 hours (one generation); P. falciparum luciferase growth in erythrocytes, 48 h; Potency, µM (highest dose often 28.7 µM), for the others: top-dose activity change, negative = inhibition, usual class: inhibitors; 310,000 compounds, 5.9% hits; further: potency means the concentration at half of the fitted maximal effect; on the % scale 0 is the no-effect control and ±100 the full control effect
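A one-generation exposure of luciferase-tagged malaria parasites in RPMI 1640/Albumax erythrocyte culture, 37 C and 5% CO2. Inhibition is inferred from decreased luminescence after adding detection reagent.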
CHX counter: counter-screen for Shiga toxin inhibitors: cycloheximide protein synthesis inhibition; cell reporter, cycloheximide protein synthesis inhibition counterscreen; max response, %; 300,000 compounds, 12% hits; AID 2314; in the data active means max response mostly above about 13%, no sharp cut-off; inactive means mostly below about 14%; further: read at 38.3 µM for the half of the compounds with a filed dose; 0% is about no effect
Pf growth 96h: P. falciparum growth inhibition at 96 hour, primary screen for plastid delayed-death inhibitors; P. falciparum luciferase reporter growth, 96 h; Potency, µM (highest dose often 28.7 µM), for the others: top-dose activity change, negative = inhibition, actives largely listed as inhibitors; 320,000 compounds, 6.9% hits; further: potency means the concentration at half of the fitted maximal effect; on the % scale 0 is the no-effect control and ±100 the full control effect
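Infected RBCs, 2% Hct / 0.05% parasitemia final; luciferase-reporter P. falciparum; cpd 96 h, 37 C, 5% CO2; luciferase detection reagent; luminescence.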
Shiga toxin inh: blocks Shiga toxin action in Vero cells; Vero cells, Shiga toxin protein synthesis inhibition reporter; inhibition, % at 38.7 µM; 290,000 compounds, 9.2% hits; AID 2315; in the data active means inhibition mostly above about 28%, no sharp cut-off; inactive means mostly below about 43%; further: 0% is about no effect
Numbers without * were called inactive; i = inactive; ? = inconclusive; . = no result shown; [ ] = remark or other dose. Unless noted, the call rests on the fitted dose curve; in most records, active means well fitted curve in the direction sought with a large enough effect; inconclusive means small, poorly fitted or top-dose-only effect, or another doubt; inactive means no such curve, though single readings can be large; an effect the other way counts as inactive or inconclusive.

SMILES	FBPA Giardia inh	NS1 function inh	Pf growth 48h	CHX counter	Pf growth 96h	Shiga toxin inh
O=S(=O)(c1ccc(Br)cc1)c1nc(-c2ccccc2)oc1NCCN1CCOCC1	.	2.2%	?	12.6	9.28µM*	-12.2
CCCc1ccc(NS(=O)(=O)c2c(C)oc(C)c2C(=O)OC)cc1	-2.7%	-4.1%	-15.7%	-1.1	-14.0%	-3.6
Cc1cc(=O)[nH]c(-n2ncc(C#N)c2N)n1	?	.	18.7%	-1.4	-22.4%	-5.2
C=CCOC(=O)C1=C[C@@H](c2ccc(Br)cc2)C[C@@H](OCc2ccc(CO)cc2)O1	0.6%	-1.0%	?	-2.6	15.3%	9.5
Cc1ccc(CNc2cc(-c3nn4c(C)nnc4s3)ccc2C)s1	3.8%	-69.8%	11.7µM*	8.3	?	13.3
O=C(O)CN1C(=O)/C(=C\c2cc(Br)ccc2OCc2ccc([N+](=O)[O-])cc2)SC1=S	-6.3%	22.3%	-3.1%	2.2	?	-4.6
O=C(NC1CCCCCC1)c1ccco1	.	-6.8%	17.9%	12.1*	?	10.3
CO/N=C(\C(=O)N[C@@H]1C(=O)N2C(C(=O)O)=C(CSc3nc(=O)c(O)nn3C)CSC12)c1csc(N)n1 (stereo partly drawn)	-0.7%	-1.4%	.	.	.	.
CCNc1ncc2nc(C)c(=O)n(Cc3cccs3)c2n1	0.7%	.	.	.	.	.
O=C(COc1ccc2ccccc2c1CN1CCOCC1)N1CCc2ccccc21	5.7%	-12.2%	.	-2.6	10.4µM*	-20.3
O=C(NC(=S)Nc1cccnc1)c1cccc(Br)c1	?	-38.7%	11.4%	17.2*	-0.4%	63.4*
CC(C)(C)OC(=O)NCCCCCNC(=O)c1[nH]cnc1C(=O)N[C@@H](CCCCNC(=O)OC(C)(C)C)C(=O)OC(C)(C)C	-28.6%	8.8%	9.28µM*	6.7	0.0%	7.4
CN(CC(=O)Nc1ccc(F)c(F)c1F)C(=O)CC1CCCCC1	.	.	4.1%	.	-15.8%	.
CCN(CC)c1ccc(/C=N/NC(=O)Cc2cccs2)c(O)c1	-13.8%	8.3%	?	32.0*	?	78.4*
COc1ccc(S(=O)(=O)Nc2ccccc2C(=O)N2CCCCC2)cc1C	.	-15.4%	1.0%	4.5	?	-2.1
Cc1ccc(-c2cc3c(nn2)-c2ccccc2C3=O)cc1	-8.0%	-9.8%	0.522µM*	21.7*	0.37µM*	24.5*
NS(=O)(=O)c1nn2cc(-c3ccccc3)nc2s1	2.9%	.	.	19.2*	.	59.3*
Cn1c(N=NC(=O)c2ccccc2)c(O)c2ccccc21	-13.1%	-20.0%	166.7%	43.4*	221.6%	33.0*
O=C(N/N=C/C(c1ccccc1)c1ccccc1)c1ccccc1F	2.9%	4.5%	16.0%	48.8*	-5.4%	43.0
C/C=C(\C)C(=O)OC(C)(C)[C@H]1Cc2cc3ccc(=O)oc3cc2O1	1.2%	-6.7%	-7.5%	-2.8	-2.9%	1.4
C=CCn1cc(C(=O)OCC)c(=O)c2ccc(F)cc21	1.9%	0.9%	-24.7%	-4.5	56.0%[1.15 µM]	21.7
O=S1OCCN1c1ccccc1 (stereo not drawn)	-4.5%	7.9%	7.6%	-2.4	-30.6%	-4.4
Cc1cc(O)c(NC(=O)c2ccc(Br)o2)cc1C	3.6%	-10.1%	11.7µM*	46.1*	118.5%	65.8*
CCCNC(=O)COC(=O)/C=C/c1ccc(C)o1	0.6%	.	11.6%	1.8	30.9%	-1.8
COc1ccc(NC(=O)CCS(=O)(=O)c2ccccc2)c(OC)c1	-2.9%	-7.5%	16.5%	15.1*	-27.5%	36.4*
SMILES	FBPA Giardia inh	NS1 function inh	Pf growth 48h	CHX counter	Pf growth 96h	Shiga toxin inh
NC(=O)C1=C[C@@H](c2ccc(Br)cc2)C[C@@H](OCc2ccc(CO)cc2)O1	-12.3%	-5.7%	30.6%	1.5	50.8%	-3.8
Cc1cc(-c2c(C)[nH]n(-c3ccccc3)c2=O)n[nH]1	-29.3%	-6.6%	-17.1%	-2.2	?	36.4
O=C(Nc1nc2c(F)c(F)c(F)cc2s1)c1ccco1	0.6%	-16.3%	62.1%	29.4*	67.1%	103.0*
CCN1CCN(CCNC(=O)c2ccc(/C=C3/Sc4ccccc4N(Cc4ccccc4C)C3=O)cc2)CC1	-2.7%	.	11.7µM*	-13.2	14.6%	-34.3
CCNc1oc(-c2cccc3ccccc23)nc1C#N	13.6%	-0.6%	46.1%	27.5	-6.7%	58.3*
CCO[C@@H]1OC(C(=O)N2CCN(Cc3ccccc3)CC2)=C[C@H](C2CC2)[C@H]1CCCO	-4.2%	0.4%	?	-1.2	?	-14.0
c1ccc(CSc2nnc3c(n2)OC(c2ccco2)Nc2ccccc2-3)cc1 (stereo not drawn)	0.6%	16.9%	?	26.0*	-4.7%	86.3*
CCOC(=O)c1cc2c(C)n(-c3ccc(OCC)cc3)c(C)c2cc(C(=O)OCC)c1=O	0.7%	5.9%	?	-7.0	?	-12.9
Cc1nn(-c2ccccc2)c2sc(C(=O)N(CC(=O)NC3CCCC3)Cc3ccco3)cc12	5.5%	1.5%	11.7µM*	22.5	?	14.0
CC(=O)c1cccc(NC(=O)C(C)OC(=O)c2ccc(-n3cnnn3)cc2)c1 (stereo not drawn)	.	.	10.4µM*	.	11.7µM*	.
O=C(CN1C(=O)/C(=C\c2ccc(F)cc2)Oc2ccccc21)N1CCN(c2ccccn2)CC1	6.1%	11.6%	10.2%	-2.7	7.38µM*	-11.8
COc1cc(OC)c(OC)cc1CNC(=O)c1ccc(COc2ccccc2)cc1	2.9%	-14.6%	-24.6%	21.3	?	28.3
NC(N)=NC1=NC(=O)/C(=C/c2ccccc2-n2cccn2)S1	5.3%	.	11.9%	6.0	-9.6%	11.4
O=C(C1CCN(S(=O)(=O)c2cccs2)CC1)N1CCN(c2ccccc2O)CC1	.	.	?	.	7.38µM*	.
CN(c1ccccc1)S(=O)(=O)c1cccc(NC(=O)c2cc3ccccc3oc2=O)c1	-0.5%	14.4%	12.1%	60.8*	?	66.1*
CCc1ccccc1N(CC)C(=O)CCc1nc(-c2ccc(C)cc2)no1	-0.9%	-152.8%	?	5.3	.	14.9
COc1cccc(C2CN(c3ccc(F)cc3F)N=C2c2cccs2)c1OC (stereo not drawn)	1.4%	1.5%	5.86µM*	0.8	11.7µM*	2.7
COc1ccc(C)cc1N1CC(C(=O)OCc2nc(N)nc(Nc3ccccc3C)n2)CC1=O (stereo not drawn)	.	.	-26.4%	.	1.9%	.
Cc1ccc2nc(Cl)c(/C=C/C(=O)c3ccco3)cc2c1	-4.0%	-31.2%	25.3%	57.3*	19.4%	80.9*
CCC1=C(OC(=O)N(CC)CC)N2C(=O)OC(=NCc3ccccc3)[C@]2(C)[C@H]2C1=CC[C@H]1C(=O)N(CC)C(=O)[C@H]12	-4.6%	-3.7%	11.7µM*	-2.4	?	-4.6
Cc1ccc2cc(/C=C/C(=O)c3ccco3)c(Cl)nc2c1	0.5%	-41.1%	?	83.3*	0.0%	116.7*
CN(/N=C/c1ccncc1)C1=NCCN1	14.2%	3.6%	5.7%	2.2	7.8%	4.5
O=C(Nc1ccc(F)cc1F)Nc1csc2ccccc12	-17.6%	-55.3%	4.65µM*	41.9*	?	117.2*
Cc1c(N=NC2=C(O)CC(C)(C)CC2=O)c(=O)n(-c2ccccc2)n1C	-13.6%	0.7%	-20.7%	-1.4	2.08µM*	-13.1
O=C(Nc1ccc(SC(F)F)cc1)C1CC(=O)N(Cc2ccccc2)C1 (stereo not drawn)	.	7.0%	?	15.2*	?	26.4*
O=C1C2C3C=CC(C4CC34)C2C(=O)N1/N=C/c1c[nH]c2ccccc12 (stereo not drawn)	17.4%	.	i	46.3*	-41.5%	114.6*
